# High-throughput results (PubChem)
# Only some compounds are listed: those with a hit (about 9.9% of all), similar ones and a draw of the others.
# Tau fluor cs: counter-screen for tau fibril formation inhibitors; AID 1463; Potency, µM (doses to about 57.7 µM), for the others: at the highest dose activity change, negative = decrease; 280,000 compounds, 0.93% hits; tau K18 P301L Alexa594 fluorescence, heparin fibrillization; active means well fitted curve in the direction sought with a large enough effect; inconclusive means small, poorly fitted or top-dose-only effect, or another doubt; inactive means no such curve, though single readings can be large; an effect the other way counts as inactive or inconclusive; further: nearly all actives have a fitted effect of over 55% in size
#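 Human K18 P301L tau (15 uM unlabeled plus 0.24 uM Alexa 594-labeled, final) in 100 mM sodium acetate pH 7 was mixed with compound and 20 uM heparin and incubated 6 hr at 37 C.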
# HPGD block: inhibitors of human 15-hydroxyprostaglandin dehydrogenase (HPGD); 150,000 compounds, 4.3% hits; P15428; purified HPGD, NADH fluorescence kinetic, PGE2 substrate; Potency, µM, without a hit: at the highest dose activity change, negative = inhibition, most hits filed as inhibitors
#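 20 nM HPGD preincubated 15 min at room temperature with compound in 50 mM Tris-HCl pH 8, 0.01% Tween 20. Started with 1 mM NAD+ and 30 uM prostaglandin E2; NADH fluorescence (360/450 nm) read 5 times over 30-s intervals, last minus first.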
# Tau fibril FP: tau fibrillization inhibition (FP) | P10636 | K18 P301L tau heparin fibrillization, Alexa594 FP, 6 h | Potency, µM (series often up to 57.7 µM), for the others: top-dose activity, negative = inhibition, hits mostly inhibitors | 280,000 compounds, 0.39% hits | AID 1468; active means well fitted curve in the direction sought with a large enough effect; inconclusive means small, poorly fitted or top-dose-only effect, or another doubt; inactive means no such curve, though single readings can be large; an effect the other way counts as inactive or inconclusive; further: nearly all actives have a fitted effect of over 55% in size
# Target sequence (P10636 561-689 P618L limits assumed): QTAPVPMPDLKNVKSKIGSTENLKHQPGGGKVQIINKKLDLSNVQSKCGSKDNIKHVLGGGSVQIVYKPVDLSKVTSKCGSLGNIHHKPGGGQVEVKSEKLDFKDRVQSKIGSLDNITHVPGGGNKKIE
#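 Recombinant K18 P301L […], labeled with Alexa 594 at 0.24 uM over 15 uM unlabeled; heparin inducer 20 uM final; 37 C, 6 hr; FP endpoint.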
# KDM4E inh: inhibitors of human JMJD2E histone demethylase; Potency, µM (doses to about 57.1 µM), for the others: at the highest dose activity change, negative = inhibition, actives largely listed as inhibitors; JMJD2E catalytic domain, FDH-coupled NADH fluorescence (FDH is formaldehyde dehydrogenase); 230,000 compounds, 1.6% hits; B2RXH2; AID 2147;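 further: 0% = wells with enzyme and -100% = buffer wells without enzyme; nearly all actives have a fitted effect of over 50% in size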
# Tau fibril ThT: tau fibrillization inhibition (ThT binding) | P10636 | recombinant tau K18 P301L (four-repeat tau fragment), heparin-induced fibrillization, ThT fluorescence | Potency, µM (top dose mostly 57.4 µM), for inactives: top-dose activity, negative = inhibition, most hits filed as inhibitors | 270,000 compounds, 2.1% hits | AID 1460; active means well fitted curve in the direction sought with a large enough effect; inconclusive means small, poorly fitted or top-dose-only effect, or another doubt; inactive means no such curve, though single readings can be large; an effect the other way counts as inactive or inconclusive; further: nearly all actives have a fitted effect of over 55% in size
#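 Tau K18 P301L fragment (15 uM unlabeled plus 0.24 uM Alexa 594-labeled) in 100 mM sodium acetate pH 7 with compound, fibrillization induced by 20 uM heparin for 6 hr at 37 C. Thioflavin T (30 uM) added, fluorescence read after 1 hr (ex 450, em 510 nm).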
# ALDH1A1 inh: ALDH1A1 (human) enzyme inhibition. P00352. Purified ALDH1A1, NADH fluorescence, propionaldehyde substrate. Potency, µM (top dose mostly 75.3 µM), for inactives: at the top dose activity, negative = inhibition, most hits filed as inhibitors. 220,000 compounds, 7.3% hits;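 further: plate controls were no enzyme wells and a reference inhibitor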
# Target sequence (P00352 whole entry, looked up): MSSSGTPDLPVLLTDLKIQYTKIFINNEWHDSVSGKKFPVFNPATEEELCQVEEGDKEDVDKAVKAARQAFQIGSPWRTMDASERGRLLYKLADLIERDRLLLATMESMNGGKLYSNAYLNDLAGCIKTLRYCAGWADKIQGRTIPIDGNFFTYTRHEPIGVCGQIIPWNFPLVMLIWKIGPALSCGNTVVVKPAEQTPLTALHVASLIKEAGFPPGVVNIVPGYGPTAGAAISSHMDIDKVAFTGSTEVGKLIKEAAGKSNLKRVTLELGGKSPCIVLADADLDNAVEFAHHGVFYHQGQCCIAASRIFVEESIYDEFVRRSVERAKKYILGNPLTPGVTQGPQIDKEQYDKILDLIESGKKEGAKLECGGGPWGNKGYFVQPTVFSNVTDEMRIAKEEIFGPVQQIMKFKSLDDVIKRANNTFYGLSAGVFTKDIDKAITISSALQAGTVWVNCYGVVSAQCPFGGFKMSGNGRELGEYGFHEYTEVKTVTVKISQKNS
# Starred values were filed as active, the others as inactive; ? = inconclusive; nt = no result shown; [ ] = dose if it differs, or a comment. Unless noted, the call rests on the fitted dose curve; in most records, active means well fitted inhibition curve with a large enough effect (not every such curve was filed as active); inconclusive means small, poorly fitted or top-dose-only effect, or another doubt; inactive means no such curve, though single readings can be large or run the other way. Unless noted, on the % scale 0 is the no-effect control and ±100 the full control effect; potency means the concentration at half of the fitted maximal effect.
SMILES,Tau fluor cs,HPGD block,Tau fibril FP,KDM4E inh,Tau fibril ThT,ALDH1A1 inh
CNC(=S)Nc1cc(C(=O)N2CCCC2)ccc1N1CCCC1,-2%,nt,4%,-5%,?,-9%
COC(=O)c1nc2n(n1)C(c1cccc(Cl)c1)C1=C(CCCC1=O)N2 (stereo not given),-7%,16µM*,-4%,-2%,-6%,18%
COc1ccccc1Nc1ccc(N)cc1,?,nt,?,-14%,16µM*,28µM*
COc1cc(Cl)c(C)cc1Nc1ncnc2c1nc1n2CCCC1,-18%,nt,6%,nt,?,nt
O=C(CN1CCSCC1)N/N=C/c1ccccc1F,-2%,-23%,-1%,-29%,-14%,?
CCc1ccc(C2=NNC(=Nc3c(C)n(C)n(-c4ccccc4)c3=O)SC2)cc1,-29%,nt,-16%,6%,?,?
O=C(Nc1cccc(NC(=O)c2ncn[nH]2)c1)c1cccc(Cl)c1,-9%,nt,-2%,-6%,0%,?
Cc1cc(C)n(CCc2nc(-c3ccc(C(C)(C)C)cc3)cs2)n1,-11%,nt,9%,1%,?,?
O=C(N/N=C\c1ccc(-c2ccc([N+](=O)[O-])cc2)o1)c1ccc2c(c1)OCO2,?,-13%,7%,-3%,0.89µM*,5%
COc1ccc(OC)c(CCNC(=O)Cn2sc3nc(C)cc(C)c3c2=O)c1,-29%,1.4µM*,?,28µM*,11µM*,2.5µM*
CS(=O)(=O)c1ccc(/C=N\NC(N)=S)cc1,nt,-11%,nt,nt,nt,?
O=C(C(=O)N1CCc2ccccc2C1)c1cn(CC(=O)N2CCCC2)c2ccccc12,-3%,-3%,-5%,1%,-8%,6%
CN(C)c1cccc(C(=O)Nc2ccc(N3CCOCC3)cc2)c1,-18%,-4%,7%,-7%,?,4%
CCN(CC)c1ccc(NC(=O)c2ccccc2)cc1S(=O)(=O)Nc1ccccc1OC,-11%,1.8µM*,10%,-1%,-10%,1µM*
CC(=O)Sc1nc(-c2ccccc2)[nH]c1S(=O)(=O)c1ccc(C)cc1,-30%,nt,40µM*,10µM*,28µM*,7%
N#CC1=C(N)NC(SCC(=O)c2ccccc2)=C(C#N)C12CCCC2,?,?,14%,-7%,?,13µM*
COc1ccc(C(=O)C2CCCN(C(=O)C3=CCCC3)C2)c(C)c1 (stereo not given),1%,nt,8%,-3%,-3%,?
COc1cc(/C=C/C(=O)OCC(=O)Nc2ccc(C)c(S(=O)(=O)N3CCCCC3)c2)ccc1O,14µM*[quencher],?,-3%,-2%,-8%,?
CCCCC#Cc1nc(N)c2ncn([C@@H]3O[C@H](C(=O)NCC)[C@@H](O)[C@H]3O)c2n1,-5%,-7%,-1%,18%,2%,7.9µM*
c1ccc2c(c1)CC1(CCCCC1)n1nnnc1-2,0%,-3%,0%,-1%,-2%,13µM*
CN(C)c1ccc(/C=C/c2ccc3c4ccccc4ccc3[n+]2-c2ccccc2)cc1,0.79µM*[fluorescent],nt,?,?,2µM*,13µM*
Cc1cccc(CNc2ncncc2-c2cccc(NS(C)(=O)=O)c2)c1,-14%,16µM*,-8%,?,-13%,?
COCCn1c(C)cc(C(=O)COc2cccnc2[N+](=O)[O-])c1C,-5%,nt,-4%,3%,-8%,5.6µM*
COc1ccc(N2CCN(Cc3cc(=O)oc4ccc(OC)cc34)CC2)cc1,-17%,nt,11%,nt,-14%,nt
O=C1c2ccccc2C(=O)N1CSc1nnc2c3ccccc3n(CCc3ccccc3)c2n1,-10%,-11%,6%,7%,-8%,18µM*
SMILES,Tau fluor cs,HPGD block,Tau fibril FP,KDM4E inh,Tau fibril ThT,ALDH1A1 inh
COc1ccccc1Cn1c(SCC(N)=O)nc2c(oc3ccccc32)c1=O,-13%,nt,-1%,-3%,-1%,1.3µM*
Cc1nc(Nc2ccccc2)sc1C,-14%,nt,6%,-7%,-15%,16µM*
Cc1ncc(N=Nc2ccc(F)cc2)c(-c2ccc(Cl)cc2)n1,-17%,-4%,12%,6%,-15%,9%
Cn1cnnc1Sc1ccc(C(=O)OCC(=O)Nc2ccccc2)cc1[N+](=O)[O-],-15%,-13%,5%,5%,-12%,-20%
CC1CCC2(CC1)NC(=O)N(CC(=O)c1cn(CCC#N)c3ccccc13)C2=O (stereo not given),-2%,nt,1%,1%,-2%,7.1µM*
O=C(CCC(=O)OCC(=O)c1ccc([N+](=O)[O-])cc1)NC1CCCCC1,-8%,-20%,?,3%,?,2.8µM*
Cc1cc(S(=O)(=O)NC2CCCCC2)ccc1OCC(=O)NCc1ccccn1,-3%,16µM*,0%,-1%,-2%,?
Cc1nn(-c2ccccc2)c(Cl)c1C(=O)NC1CCCCC1,-4%,nt,-4%,-30%,-5%,-8%
COc1cc(C(=O)NC(=S)NNC(=O)c2cnccn2)cc(OC)c1OC,-7%,?,-9%,11µM*,?,-5%
CCn1c(SCC(=O)N2CCCC2)nc2ccccc2c1=O,9%,?,7%,6%,7%,-5%
Cc1ccc(S(=O)(=O)CCc2nnc(N)s2)cc1C,0%,-2%,1%,2%,-3%,-7%
Cc1ccc(C(C)C)c(OCC(=O)Nc2ccc(S(=O)(=O)Nc3onc(C)c3C)cc2)c1,-3%,nt,5%,nt,-17%,nt
CCn1cc(C(=O)N2CCN(c3ccc(OC)cc3)CC2)c(=O)c2cc(S(=O)(=O)N3CCCCC3)ccc21,-13%,nt,-5%,-25%,-8%,11µM*
COc1cccc(CNC(=O)c2c(O)nc3ccccn3c2=O)c1,-1%,nt,9%,nt,4%,nt
O=C(CN1CCSCC1)c1c[nH]c2ccccc12,-9%,-8%,0%,4%,-8%,?
CC(c1ccccn1)N(Cc1ccco1)C(=S)Nc1cccc(F)c1 (stereo not given),-14%,nt,-2%,-6%,-6%,?
O=C(CSc1nc2ccc(S(=O)(=O)N3CCOCC3)cc2[nH]1)N1CCOCC1,-26%,3.5µM*,?,-3%,28µM*,3.5µM*
O=[N+]([O-])c1cccc2ccc(/C=C/c3ccc(Cl)cc3)nc12,-7%,nt,-7%,5%,-3%,5%
CC(=C\c1ccccc1)/C=C1/SC(=O)N(CCCC(=O)Nc2ccc(C(=O)O)cc2)C1=O,-3%,nt,-4%,6%,?,-13%
N#C/C(=C\c1ccc(-c2ccc([N+](=O)[O-])cc2)o1)C(=O)Nc1nc(-c2cccs2)cs1,?,nt,7%,1%,2.2µM*,nt
O=C(CN1CCCCC1)N=Nc1c(O)[nH]c2ccccc12,-1%,nt,-3%,5%,-6%,13µM*
